From the supplement of paper PMC11732987, “Enantioselective OTUD7B fragment discovery through chemoproteomics screening and high-throughput optimisation” (Communications Chemistry, 2025)
Unmarked numbers belong to inactive results.

Experiments:
Test in all cases: log2 ratio of Biotin-Ahx-Ub-VS probe labelling (fragment/DMSO); higher = less target engagement (more negative = stronger competition), active = hit call of the paper (q ≤ 0.05, log2 ratio ≤ -1)
Details in all cases: compound concentration: 200 uM; treatment time: 3 h
[1] = target: USP16 (UniProt Q9Y5T5)
Summary of the method: (§1)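 Labelled DUBs from HEK293T lysate were NeutrAvidin-enriched, digested with LysC and trypsin, and run by diaPASEF LC-MS/MS. Before that, each 495 µg sample in Tris/CHAPS/IGEPAL buffer with protease inhibitors was treated in triplicate with fragment at 200 µM or vehicle for 3 h, then with Biotin-Ahx-Ub-VS at 0.5 µM final for 1 h. Values are average log2 ratios of fragment over vehicle by unpaired t-test, based on global-median-normalised Spectronaut label-free quantities from proteins with ≥2 unique peptides.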

[2] = target: T1, USP19 (UniProt O94966)
T1 sequence (whole entry): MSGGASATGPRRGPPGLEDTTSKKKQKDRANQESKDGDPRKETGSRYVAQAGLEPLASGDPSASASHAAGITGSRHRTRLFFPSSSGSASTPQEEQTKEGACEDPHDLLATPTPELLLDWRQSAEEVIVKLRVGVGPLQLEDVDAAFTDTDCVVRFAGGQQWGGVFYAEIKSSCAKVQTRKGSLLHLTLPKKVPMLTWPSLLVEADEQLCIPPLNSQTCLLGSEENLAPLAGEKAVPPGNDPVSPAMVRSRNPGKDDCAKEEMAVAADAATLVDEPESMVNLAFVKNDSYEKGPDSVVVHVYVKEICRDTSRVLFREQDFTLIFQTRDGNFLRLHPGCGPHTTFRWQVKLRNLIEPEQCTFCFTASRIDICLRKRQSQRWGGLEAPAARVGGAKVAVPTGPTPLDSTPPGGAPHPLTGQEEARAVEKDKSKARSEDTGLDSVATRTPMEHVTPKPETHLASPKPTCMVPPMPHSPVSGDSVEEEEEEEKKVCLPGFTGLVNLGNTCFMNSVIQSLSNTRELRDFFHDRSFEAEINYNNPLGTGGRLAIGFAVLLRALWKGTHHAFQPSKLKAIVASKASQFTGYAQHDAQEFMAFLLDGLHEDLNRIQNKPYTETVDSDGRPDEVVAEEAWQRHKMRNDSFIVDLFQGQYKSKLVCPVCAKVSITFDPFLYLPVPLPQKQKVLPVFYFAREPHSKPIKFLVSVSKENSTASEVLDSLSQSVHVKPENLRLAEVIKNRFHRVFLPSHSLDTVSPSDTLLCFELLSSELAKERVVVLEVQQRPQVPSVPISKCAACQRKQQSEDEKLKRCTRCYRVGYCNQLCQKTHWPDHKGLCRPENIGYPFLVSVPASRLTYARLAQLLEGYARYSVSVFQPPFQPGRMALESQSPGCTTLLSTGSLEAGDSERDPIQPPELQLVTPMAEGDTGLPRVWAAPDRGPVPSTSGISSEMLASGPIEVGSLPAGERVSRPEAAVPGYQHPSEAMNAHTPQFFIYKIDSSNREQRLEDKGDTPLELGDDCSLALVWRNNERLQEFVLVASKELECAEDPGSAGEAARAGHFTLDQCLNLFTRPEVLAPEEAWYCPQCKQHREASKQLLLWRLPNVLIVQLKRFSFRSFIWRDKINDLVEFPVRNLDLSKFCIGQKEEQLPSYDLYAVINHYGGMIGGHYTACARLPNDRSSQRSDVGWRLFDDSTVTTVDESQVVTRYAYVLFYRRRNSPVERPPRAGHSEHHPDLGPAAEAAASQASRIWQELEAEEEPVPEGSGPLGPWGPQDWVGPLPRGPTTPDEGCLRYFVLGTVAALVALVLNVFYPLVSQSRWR
Summary of the method: as §1

[3] = target: USP24 (UniProt Q9UPU5)
Summary of the method: as §1

[4] = target: T2, USP25 (UniProt Q9UHP3)
T2 sequence (whole entry): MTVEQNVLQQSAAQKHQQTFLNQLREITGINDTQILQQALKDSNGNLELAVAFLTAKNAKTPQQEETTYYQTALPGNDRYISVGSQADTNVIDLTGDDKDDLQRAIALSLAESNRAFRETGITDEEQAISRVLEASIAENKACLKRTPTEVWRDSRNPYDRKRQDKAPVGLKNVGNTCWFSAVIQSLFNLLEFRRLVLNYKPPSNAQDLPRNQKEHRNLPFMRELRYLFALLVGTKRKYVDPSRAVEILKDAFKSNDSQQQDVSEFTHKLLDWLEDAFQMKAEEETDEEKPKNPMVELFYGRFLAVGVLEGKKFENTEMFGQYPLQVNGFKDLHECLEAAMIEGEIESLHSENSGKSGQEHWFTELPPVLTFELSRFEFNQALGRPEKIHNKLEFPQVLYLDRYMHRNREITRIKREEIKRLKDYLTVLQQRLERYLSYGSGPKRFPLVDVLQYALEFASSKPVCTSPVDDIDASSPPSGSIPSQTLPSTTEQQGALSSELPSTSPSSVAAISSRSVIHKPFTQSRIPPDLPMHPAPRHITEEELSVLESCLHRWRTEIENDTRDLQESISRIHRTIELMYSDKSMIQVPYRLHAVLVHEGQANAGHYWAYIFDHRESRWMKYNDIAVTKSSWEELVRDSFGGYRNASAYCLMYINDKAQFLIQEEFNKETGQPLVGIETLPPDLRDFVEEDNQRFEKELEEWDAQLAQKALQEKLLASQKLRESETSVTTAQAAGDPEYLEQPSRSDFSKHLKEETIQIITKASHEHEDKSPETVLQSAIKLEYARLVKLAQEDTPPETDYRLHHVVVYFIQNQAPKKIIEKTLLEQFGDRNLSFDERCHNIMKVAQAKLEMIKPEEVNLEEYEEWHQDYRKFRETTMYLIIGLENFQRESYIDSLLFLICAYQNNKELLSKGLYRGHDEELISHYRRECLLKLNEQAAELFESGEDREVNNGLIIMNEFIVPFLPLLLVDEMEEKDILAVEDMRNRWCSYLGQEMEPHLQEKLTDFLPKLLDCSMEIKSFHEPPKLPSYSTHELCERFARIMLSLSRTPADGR
Summary of the method: as §1

[5] = target: T3, USP28 (UniProt Q96RU2)
T3 sequence (whole entry): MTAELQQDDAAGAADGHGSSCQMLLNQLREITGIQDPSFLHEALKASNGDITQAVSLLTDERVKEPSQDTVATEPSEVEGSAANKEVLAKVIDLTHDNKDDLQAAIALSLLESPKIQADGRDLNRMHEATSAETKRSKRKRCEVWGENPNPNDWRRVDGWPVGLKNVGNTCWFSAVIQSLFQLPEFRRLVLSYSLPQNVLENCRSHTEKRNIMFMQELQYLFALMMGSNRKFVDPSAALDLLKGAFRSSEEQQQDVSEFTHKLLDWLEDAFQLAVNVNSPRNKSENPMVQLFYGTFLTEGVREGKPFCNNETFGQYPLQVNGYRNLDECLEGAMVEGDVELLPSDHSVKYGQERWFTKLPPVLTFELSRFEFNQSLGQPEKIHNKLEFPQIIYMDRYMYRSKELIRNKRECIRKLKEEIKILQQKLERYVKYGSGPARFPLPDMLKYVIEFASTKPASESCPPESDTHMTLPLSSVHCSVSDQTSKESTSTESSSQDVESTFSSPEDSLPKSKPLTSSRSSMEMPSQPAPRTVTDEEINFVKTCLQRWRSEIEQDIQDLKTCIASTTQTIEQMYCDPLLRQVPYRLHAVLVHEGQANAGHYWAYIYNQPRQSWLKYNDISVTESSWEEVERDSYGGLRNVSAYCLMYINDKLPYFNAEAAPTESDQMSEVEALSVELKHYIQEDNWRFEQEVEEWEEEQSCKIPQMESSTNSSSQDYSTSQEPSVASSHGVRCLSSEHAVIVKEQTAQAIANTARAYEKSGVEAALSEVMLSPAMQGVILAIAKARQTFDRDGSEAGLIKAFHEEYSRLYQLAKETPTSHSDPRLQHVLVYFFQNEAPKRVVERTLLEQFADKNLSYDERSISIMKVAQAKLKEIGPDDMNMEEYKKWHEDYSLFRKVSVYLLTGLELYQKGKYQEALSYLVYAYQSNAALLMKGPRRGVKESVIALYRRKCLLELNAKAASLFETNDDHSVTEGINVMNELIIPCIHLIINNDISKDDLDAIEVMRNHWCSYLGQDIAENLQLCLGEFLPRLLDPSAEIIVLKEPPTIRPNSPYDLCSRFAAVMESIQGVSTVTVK
Summary of the method: as §1

Sequence of USP16 (Q9Y5T5 whole entry, looked up, the tested form may be a part): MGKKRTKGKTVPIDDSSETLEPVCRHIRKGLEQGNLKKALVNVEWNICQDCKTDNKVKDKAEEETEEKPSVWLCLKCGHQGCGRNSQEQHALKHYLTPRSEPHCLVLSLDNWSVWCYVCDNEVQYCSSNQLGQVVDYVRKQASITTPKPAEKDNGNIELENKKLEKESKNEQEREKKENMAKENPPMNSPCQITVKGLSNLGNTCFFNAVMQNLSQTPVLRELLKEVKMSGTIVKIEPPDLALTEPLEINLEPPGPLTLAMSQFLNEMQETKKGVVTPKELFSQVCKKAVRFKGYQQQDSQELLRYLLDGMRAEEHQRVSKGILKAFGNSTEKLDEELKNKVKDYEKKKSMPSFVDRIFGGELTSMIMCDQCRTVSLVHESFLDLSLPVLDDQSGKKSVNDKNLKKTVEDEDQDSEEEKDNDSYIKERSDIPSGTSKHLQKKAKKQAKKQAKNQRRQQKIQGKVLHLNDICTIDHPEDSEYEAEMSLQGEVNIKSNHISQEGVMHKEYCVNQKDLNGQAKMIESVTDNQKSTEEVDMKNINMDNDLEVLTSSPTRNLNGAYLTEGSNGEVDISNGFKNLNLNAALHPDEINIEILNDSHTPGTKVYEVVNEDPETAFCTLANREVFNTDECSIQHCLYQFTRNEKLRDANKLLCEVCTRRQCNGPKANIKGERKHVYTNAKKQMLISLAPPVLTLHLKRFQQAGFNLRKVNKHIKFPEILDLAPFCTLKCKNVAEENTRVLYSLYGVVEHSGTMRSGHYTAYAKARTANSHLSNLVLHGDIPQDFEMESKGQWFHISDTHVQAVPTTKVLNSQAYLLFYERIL
Sequence of USP24 (Q9UPU5 whole entry): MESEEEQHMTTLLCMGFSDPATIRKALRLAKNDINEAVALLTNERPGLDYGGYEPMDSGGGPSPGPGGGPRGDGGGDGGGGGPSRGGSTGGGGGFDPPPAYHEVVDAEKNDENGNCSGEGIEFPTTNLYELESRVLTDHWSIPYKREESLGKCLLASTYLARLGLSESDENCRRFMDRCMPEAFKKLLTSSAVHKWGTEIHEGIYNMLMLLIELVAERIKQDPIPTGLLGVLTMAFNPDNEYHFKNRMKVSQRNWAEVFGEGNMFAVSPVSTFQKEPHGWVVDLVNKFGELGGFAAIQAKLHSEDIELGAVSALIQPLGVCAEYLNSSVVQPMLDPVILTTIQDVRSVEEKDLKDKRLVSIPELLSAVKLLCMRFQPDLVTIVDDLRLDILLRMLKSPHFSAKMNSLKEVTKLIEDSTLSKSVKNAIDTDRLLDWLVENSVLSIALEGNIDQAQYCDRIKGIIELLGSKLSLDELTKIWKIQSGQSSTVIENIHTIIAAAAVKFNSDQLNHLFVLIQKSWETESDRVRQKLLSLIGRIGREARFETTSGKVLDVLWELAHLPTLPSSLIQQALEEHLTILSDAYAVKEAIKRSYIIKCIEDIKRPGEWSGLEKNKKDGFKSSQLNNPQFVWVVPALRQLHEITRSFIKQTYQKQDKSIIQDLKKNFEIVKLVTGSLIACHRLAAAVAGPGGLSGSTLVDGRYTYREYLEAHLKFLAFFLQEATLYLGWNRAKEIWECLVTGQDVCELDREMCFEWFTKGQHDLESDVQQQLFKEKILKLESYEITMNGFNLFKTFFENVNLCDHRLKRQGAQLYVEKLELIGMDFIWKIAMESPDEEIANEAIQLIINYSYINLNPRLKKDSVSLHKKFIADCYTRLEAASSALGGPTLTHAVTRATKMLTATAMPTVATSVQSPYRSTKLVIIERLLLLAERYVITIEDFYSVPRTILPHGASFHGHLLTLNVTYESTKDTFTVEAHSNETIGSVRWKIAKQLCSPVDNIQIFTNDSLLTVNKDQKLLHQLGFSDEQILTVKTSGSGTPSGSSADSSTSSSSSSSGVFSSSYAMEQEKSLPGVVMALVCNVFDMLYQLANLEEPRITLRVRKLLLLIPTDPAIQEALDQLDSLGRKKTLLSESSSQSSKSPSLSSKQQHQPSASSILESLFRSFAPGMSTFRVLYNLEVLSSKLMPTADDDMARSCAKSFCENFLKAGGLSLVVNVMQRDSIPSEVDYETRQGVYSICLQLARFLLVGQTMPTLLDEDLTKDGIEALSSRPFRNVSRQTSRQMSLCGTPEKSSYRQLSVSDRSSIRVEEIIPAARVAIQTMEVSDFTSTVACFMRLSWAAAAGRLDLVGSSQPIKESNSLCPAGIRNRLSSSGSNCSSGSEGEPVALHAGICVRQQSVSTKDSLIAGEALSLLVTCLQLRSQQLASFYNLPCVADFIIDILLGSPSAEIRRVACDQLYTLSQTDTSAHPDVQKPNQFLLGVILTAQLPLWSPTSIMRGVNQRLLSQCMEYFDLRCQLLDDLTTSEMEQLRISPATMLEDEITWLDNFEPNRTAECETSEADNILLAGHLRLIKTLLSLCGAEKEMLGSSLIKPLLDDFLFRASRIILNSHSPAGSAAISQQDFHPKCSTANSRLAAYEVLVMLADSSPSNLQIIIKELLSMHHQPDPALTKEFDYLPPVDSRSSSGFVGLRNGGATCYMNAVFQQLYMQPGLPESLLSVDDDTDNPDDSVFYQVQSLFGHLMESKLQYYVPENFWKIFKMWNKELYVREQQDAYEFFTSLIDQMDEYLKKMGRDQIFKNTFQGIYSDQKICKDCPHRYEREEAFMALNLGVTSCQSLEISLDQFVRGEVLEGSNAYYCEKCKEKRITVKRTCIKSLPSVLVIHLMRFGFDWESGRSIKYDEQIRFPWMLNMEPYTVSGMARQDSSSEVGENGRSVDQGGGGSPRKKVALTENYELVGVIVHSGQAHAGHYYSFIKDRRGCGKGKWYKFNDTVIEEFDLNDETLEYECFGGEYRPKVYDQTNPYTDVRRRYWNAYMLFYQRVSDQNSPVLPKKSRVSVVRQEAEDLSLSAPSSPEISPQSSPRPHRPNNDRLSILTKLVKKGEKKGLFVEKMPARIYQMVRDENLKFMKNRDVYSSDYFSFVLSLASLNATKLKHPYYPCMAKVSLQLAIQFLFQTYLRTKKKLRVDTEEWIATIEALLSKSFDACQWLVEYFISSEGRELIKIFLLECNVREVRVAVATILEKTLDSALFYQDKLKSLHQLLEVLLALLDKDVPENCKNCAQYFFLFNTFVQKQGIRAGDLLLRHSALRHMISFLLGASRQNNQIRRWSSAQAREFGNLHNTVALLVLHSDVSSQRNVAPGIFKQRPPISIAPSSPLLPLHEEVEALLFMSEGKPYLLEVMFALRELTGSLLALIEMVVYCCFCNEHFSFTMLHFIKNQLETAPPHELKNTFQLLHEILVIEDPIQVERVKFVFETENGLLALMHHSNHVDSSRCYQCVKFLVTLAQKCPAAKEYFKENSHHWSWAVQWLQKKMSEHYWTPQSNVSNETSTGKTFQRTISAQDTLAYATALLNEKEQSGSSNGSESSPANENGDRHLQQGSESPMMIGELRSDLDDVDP

O=C(CCl)N1CC=C(c2c[nH]c3ccccc23)CC1
log2 ratio of Biotin-Ahx-Ub-VS probe labelling [1]: 0.156 | log2 ratio of Biotin-Ahx-Ub-VS probe labelling [2]: -1.72 (active) | log2 ratio of Biotin-Ahx-Ub-VS probe labelling [3]: -1.48 (active) | log2 ratio of Biotin-Ahx-Ub-VS probe labelling [4]: -0.457 | log2 ratio of Biotin-Ahx-Ub-VS probe labelling [5]: -1.1 (active)
